# Bioassay records as filed in PubChem BioAssay.
# The entries come from a sample that favours hits as a whole.
# SF-1 inh – blocks the human nuclear receptor SF-1. Q13285. CHO-K1 Gal4-SF-1 LBD luciferase reporter. inhibition, % at 10 µM. 65,000 compounds, 0.55% hits;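 active = inhibition above the mean inhibition of all tested compounds plus 3 SD, cut at about 48% in these data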
# Target sequence (Q13285 whole entry, looked up, the tested form may be a part): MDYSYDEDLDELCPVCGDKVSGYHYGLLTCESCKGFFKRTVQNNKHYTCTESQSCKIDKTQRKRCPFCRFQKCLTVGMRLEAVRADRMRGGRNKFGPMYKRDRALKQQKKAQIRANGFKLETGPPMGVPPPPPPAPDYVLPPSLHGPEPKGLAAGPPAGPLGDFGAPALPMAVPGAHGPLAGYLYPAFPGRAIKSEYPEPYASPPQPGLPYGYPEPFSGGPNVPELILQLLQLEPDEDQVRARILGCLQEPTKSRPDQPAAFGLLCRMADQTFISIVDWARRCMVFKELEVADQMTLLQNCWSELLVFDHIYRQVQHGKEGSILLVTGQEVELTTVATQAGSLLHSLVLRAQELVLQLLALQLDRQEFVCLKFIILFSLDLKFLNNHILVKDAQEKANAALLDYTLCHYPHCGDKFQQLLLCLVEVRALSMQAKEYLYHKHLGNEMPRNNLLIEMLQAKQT
# A number is an active result; i = inactive.
SMILES,SF-1 inh
CCN1C(=Nc2ccc(Cl)cc2)SC/C1=C\C(=O)OC,i
CCn1cc(Br)c(C(=O)Nc2cccc(SC)c2)n1,i
O=C(CCn1nc(-c2ccccc2)c2ccccc2c1=O)NCC1CCCO1 (centres undefined),i
Fc1ccc(-c2nnc(-c3ccc(Cl)cc3Cl)o2)cc1,i
COC(=O)C1=C(CN2CCN(C)CC2)NC(=O)NC1c1cc(C)ccc1C (centres undefined),i
c1ccc(-c2nnc(-c3ccccn3)nn2)nc1,i
CCCCS(=O)(=O)/C=C\C=C/S(=O)(=O)CCCC,96
COc1ccc(CCNc2c(C)c(C)nc3ncnn23)cc1,81
O=C(COc1ccc(-c2ccccc2)cc1)N1CCN(C(=O)c2cccnc2)CC1,i
O=S(=O)(Nc1cccc2ncccc12)c1cccs1,96
COc1cccc2c1C(=O)c1c(O)c3c(c(O)c1C2=O)C[C@@](O)(C(=O)CO)C[C@@H]3O[C@H]1C[C@H](N)[C@H](O)[C@H](C)O1,79.8
Cc1cc(=O)[nH]c(N2CCCC2)n1,i
CCOC(=O)CNc1c(N2CCN(c3ccccn3)CC2)c(=O)c1=O,i
CCOC(=O)c1c(C)c(C(=O)Nc2ccc(N(C)C)cc2)c(C)n1CC,i
CC(=O)c1cccc(-n2nnnc2SCC(=O)N2CCCC2)c1,i
O=C(O)C1CC=CCC1C(=O)Nc1ccc(S(=O)(=O)N2CCCc3ccccc32)cc1 (centres undefined),i
O=C(COc1ccccc1)Nc1ccc(-c2nnc(-c3ccco3)o2)cc1,i
Cc1c(CCC#N)c(N2CCN(C3CCCCC3)CC2)n2c(nc3ccccc32)c1C#N,i
CCc1ccc(-c2cn3nc(C)c(C)nc3n2)cc1,81.1
COc1ccc(-c2noc(-c3ccco3)n2)cc1OC,i
Cc1ccc(-c2nc(CS(=O)CC(=O)NCc3ccccn3)c(C)o2)cc1 (centres undefined),i
CC(=O)c1cn(CC(=O)NCc2cccnc2)c2ccccc12,i
O=S(=O)(Nc1cccnc1)c1ccc2c(c1)OCCO2,i
Cc1cc(C)nc(NC2=NCC(=O)N2c2ccc3c(c2)OCCO3)n1,i
COCCCNc1oc(-c2ccccc2OC)nc1C#N,i
SMILES,SF-1 inh
O=C(CCc1c[nH]c2ccccc12)NCC1CCCO1 (centres undefined),i
Oc1c(CN2CCOCC2)cc(COCc2ccccc2)c2cccnc12,72.9
O=c1[nH]c2ccc(Br)cc2c(-c2ccccc2)c1CN1CCOCC1,i
COc1ccc(-c2cc(C(F)(F)F)nc(N3CCN(c4ccccc4)CC3)n2)cc1OC,i
COC(=O)c1ccc(CSc2nc3c(cnn3-c3ccccc3)c(=O)[nH]2)o1,i
CC(=O)c1ccc(N2CCN(c3ccc(C(F)(F)F)cn3)CC2)cc1,57.8
c1cnc2c(SCc3ccc(-c4nnco4)cc3)cccc2c1,i
O=S1CCCSC1c1cccnc1 (centres undefined),i
Cc1nc(NCCc2cnc[nH]2)c2oc3ccccc3c2n1,i
Cc1ccc(O)c(C(=O)c2cnc3c(c2)CN(CCC(C)C)C(=O)N3)c1,i
COc1ccc(-c2cc3nc4n(c(=O)c3s2)CCOC4)cc1,56.3
CCCCOc1ccc(-c2ncc(Cl)cn2)cc1,i
O=C(c1ccc(C23CC4CC(CC(C4)C2)C3)o1)N1CCOCC1,i
CNS(=O)(=O)c1cccc(C(=O)OCC(=O)Nc2ccccc2OC(F)F)c1,i
CC(C)(C)n1ncc2c(=O)n(CC(=O)NCc3ccc(F)cc3)cnc21,i
Cc1ccc2occ(C(c3nnnn3Cc3ccccc3)N3CCOCC3)c(=O)c2c1 (centres undefined),i
COc1ccc2cc(CCNC(=O)C3CC3)c(=O)[nH]c2c1,i
Cc1ccc(-c2csc3ncnc(Sc4nnc(CN5CCCCCC5=O)o4)c23)cc1,71.4
O=C(NCCN1CCCC1)c1ccc2c(=O)n(CCc3ccccc3)c(=O)[nH]c2c1,i
CCCOc1ccc(-c2nnc(-c3ccco3)o2)cc1,64.2
COc1ccc(CCNc2nc(C)nc3c2oc2ccccc23)cc1OC,58
CN=c1scc(C)n1/N=C/c1ccc(O)cc1O,52
Cc1nc(NCc2ccco2)c2oc3ccccc3c2n1,i
CCCCSC1=C(C#N)C(c2ccccc2C)C(C(=O)OCC)C(=O)N1 (centres undefined),i
O=c1[nH]c2c(s1)C=Nc1ccccc1N2,i
SMILES,SF-1 inh
O=C(NCCN1CCOCC1)C1CCC(=O)N1C1CCCCC1 (centres undefined),i
CCCn1nc(Oc2nc(SC)nc(N(C)C)n2)ccc1=O,i
COc1cc(C(=O)Nc2nnc(-c3sccc3C)s2)cc(OC)c1OC,i
CC(NC(=O)c1cc2ccccc2o1)c1cccs1 (centres undefined),i
Cc1cc(C)n(-c2nc(NC(C)C)nc(NC(C)C)n2)n1,53
CC(C)(C)c1cc(CN2CCCC(O)C2)c(O)c(C(C)(C)C)c1 (centres undefined),i
CCN1CCN(c2ncnc3c2cnn3-c2ccccc2)CC1,i
Nc1nc2ccccc2n1/N=C/c1ccc(Br)cc1,i
Cc1cc(-c2ccco2)n(CC(=O)NCc2ccco2)n1,i
O=c1oc2ccccc2cc1NCc1ccccc1O,i
CC1CCCN(c2ncnc3c2cnn3-c2ccccc2)C1 (centres undefined),48.2
O=C(CN1C(=O)CSC1=O)N1CCc2ccccc2C1,i
O=C(c1ccc(NC2=NC3CS(=O)(=O)CC3S2)cc1)N1CCc2ccccc2C1 (centres undefined),i
COc1ccccc1-c1cn(S(=O)(=O)c2ccc(F)cc2)nc1N,i
CC(C)CCSc1nc(N)c(C#N)cc1C#N,i
CCC(C)[C@H](NC(=O)NCc1cccs1)C(=O)O (some centres undefined),i
Clc1ccc(-c2nnc(NC3=NCCCCC3)o2)cc1,58
O=C(CSc1cn(Cc2ccccc2)c2ccccc12)Nc1nccs1,i
Cc1cc(C)n(-c2cc(-n3nc(C)cc3C)ncn2)n1,i
CCCCCCC(=O)c1c(C)[nH]c(C(=O)OCC)c1C,i
O=C(c1cccs1)c1cn(CC(=O)N2CCc3ccccc3C2)c2ccccc12,i
O=C(c1ccc2c(c1)OCO2)N1CCN(c2ccc(F)cc2)CC1,i
CSc1nc(C)cc(OCNC(=O)c2cccs2)n1,i
COc1ccc(-n2ncc3c(NCc4ccccn4)ncnc32)cc1,i
CCOC(=O)Cn1c(=O)oc2cc(S(=O)(=O)NCc3cccs3)ccc21,i
SMILES,SF-1 inh
Cn1c(=O)c2nc(-c3ccc(Cl)cc3Cl)oc2c2ccccc21,i
Oc1ccc(-c2nnc(SCC3CCCCC3)o2)cc1,i
CN(C)c1cccc(C(=O)NC2CCCCCC2)c1,i
COc1ccc(-c2nc(CSCC(=O)NCc3ccco3)c(C)o2)cc1,69
O=C(CCC1CCCC1)N1CCN(C(=O)COc2ccccc2)CC1,i
O=C(NCc1ccccc1)c1noc2c1CCCCC2,i
C1=C(C(c2nnnn2C2CCCCC2)N2CCCCC2)COc2ccccc21 (centres undefined),i
COc1ccccc1CC1(C)NC(=O)N(CC(=O)N2CC(C)OC(C)C2)C1=O (centres undefined),i
